Compound activity from PubChem BioAssay.
PPC-1+TRAIL kill = compounds killing PPC-1 cancer cells with TRAIL present, primary screen, TRAIL potentiator project, ATPLite luminescence, uHTS; PPC-1 cells + TRAIL, ATPLite viability luminescence; cell killing (% activity), % at 4 µM or 5 µM; hit rate 0.41% among 220,000;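 active = cell killing above 50% in the first pass at 4 µM, then a duplicate retest at 5 µM averaging 50% or more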;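 note: plate controls were cells with TRAIL plus DMSO for no effect and medium-only wells lacking cells for full effect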
SENP7 block = SENP7 protease inhibitors, primary screen, biochemical, luminescence, uHTS | hit rate 1.5% among 330,000 | AID 434973, 2010 | recombinant SENP7, Z-RLRGG-aminoluciferin luminescence, 40 min | inhibition, % at 5 µM | Sentrin-specific protease 7 (Homo sapiens), Q9BQF6;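 active = inhibition above about 50% at the single test dose, limit read from the data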;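 note: plate controls were DMSO with enzyme for no effect and no enzyme buffer wells for full effect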
SENP8 block-1 = human SENP8 protease inhibitors, primary screen, biochemical, fluorescence, Nedd8 protein substrate, uHTS. recombinant SENP8. hit rate 0.64% among 360,000. inhibition, % at 20 µM; in the data active = inhibition mostly above about 40%, no sharp cut-off; inactive = mostly below about 27%
SENP6 inh = SENP6 protease inhibitors, primary screen, biochemical, luminescence, uHTS. hit rate 1.8% among 330,000. Sentrin-specific protease 6 (Homo sapiens), Q9GZR1. AID 2599, 2010. Recombinant SENP6 catalytic domain, aminoluciferin luminescence. inhibition, % at 10 µM;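 active = inhibition above about 50% at the single tested dose, limit read from the data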;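 note: plate controls were DMSO wells with enzyme for no effect and DMSO wells lacking enzyme for full effect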
Target sequence (Q9GZR1 628-1112 limits assumed): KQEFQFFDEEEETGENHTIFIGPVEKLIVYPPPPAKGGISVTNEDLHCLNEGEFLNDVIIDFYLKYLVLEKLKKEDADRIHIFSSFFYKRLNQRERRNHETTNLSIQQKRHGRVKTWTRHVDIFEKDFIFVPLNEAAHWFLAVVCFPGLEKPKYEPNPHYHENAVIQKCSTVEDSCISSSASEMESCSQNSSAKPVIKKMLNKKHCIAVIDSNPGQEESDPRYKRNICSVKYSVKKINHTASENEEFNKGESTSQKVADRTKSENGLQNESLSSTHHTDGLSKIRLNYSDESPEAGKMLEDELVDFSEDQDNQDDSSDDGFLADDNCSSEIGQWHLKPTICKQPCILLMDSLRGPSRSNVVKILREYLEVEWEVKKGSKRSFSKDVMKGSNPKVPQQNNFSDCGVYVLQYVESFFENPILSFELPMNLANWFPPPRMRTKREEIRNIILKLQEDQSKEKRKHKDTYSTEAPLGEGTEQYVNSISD
SENP8 block-2 = SENP8 protease inhibitors, primary screen, biochemical, luminescence. Sentrin-specific protease 8 (Homo sapiens), Q96LD8. purified SENP8, Z-RLRGG-aminoluciferin cleavage. inhibition, % at 10 µM. hit rate 1.2% among 330,000. AID 2540, 2010; in the data active = inhibition above about 50%
C8 TRAIL sens = viability loss with TRAIL in NB7+C8 cells, primary screen, TRAIL sensitizer project, cell-based, ATPlite luminescence; inhibition (viability loss, TRAIL sensitization), % at 10 µM; hit rate 1% among 360,000;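 active = compounds causing at least 50% loss of cell viability in the single-dose screen, relative to plate controls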
SENP8 conf = human SENP8 protease inhibitors, confirmation, biochemical, Nedd8 protein substrate, single concentration. AID 624319, 2012. hit rate 15% among 1,400. inhibition, % at 25 µM. purified SENP8, Nedd8-AMC/pro-Nedd8 cleavage fluorescence, 30 min. shares compounds with SENP8 block-1; in the data active = inhibition mostly above about 39%, no sharp cut-off; inactive = mostly below about 34%
The depositor's hits bear a star; nt = no result given. Compounds with a hit are over-represented: about 3% of the library has one in this group of screens.

SMILES | PPC-1+TRAIL kill | SENP7 block | SENP8 block-1 | SENP6 inh | SENP8 block-2 | C8 TRAIL sens | SENP8 conf
COc1ccc(C(O)c2ncc(-c3ccccc3F)[nH]2)cc1 (stereo unspecified) | nt | nt | 6 | nt | nt | 4 | nt
CCN(CC)c1ncnc2c1cnn2Cc1ccc(Cl)cc1 | -10 | 5 | 41* | 13 | 1 | -4 | 3
COc1cc(OC)cc(C(=O)NC(=S)Nc2ccc(N3CCCC3)cc2)c1 | -6 | -2 | 43* | 3 | -3 | 4 | 28
O=[N+]([O-])c1ccc(N2CCN(Cc3ccccc3)CC2)c2c1no[n+]2[O-] | nt | nt | 42* | nt | nt | 94* | 83*
CSc1nsc(NC(=O)OCc2ccc(Cl)cc2)n1 | nt | -5 | 6 | 30 | 5 | 12 | nt
C(=NN1CCCCCC1)c1cccc2ccccc12 | nt | nt | -21 | nt | nt | -4 | nt
CCN(CC)c1ccc(C(=O)NNC(=O)CCNC(=O)c2ccccc2)cc1 | nt | -6 | -11 | -11 | -14 | 11 | nt
CC(OC(=O)/C(C#N)=C/c1ccc(N(C)C)cc1)C(=O)N(C)Cc1ccccc1 (stereo unspecified) | nt | -2 | -48 | 4 | -4 | -4 | nt
Cn1cc(-c2csc(C(C)(O)c3cccnc3)n2)cn1 (stereo unspecified) | nt | nt | -1 | nt | nt | -24 | nt
OCc1ccccc1O[C@@H]1O[C@H](CO)[C@@H](O)[C@H](O)[C@H]1O | nt | -3 | 49* | -3 | 2 | 13 | 3
CC1(C(=O)NS(=O)(=O)c2ccc(Cl)cc2)CCN1C(=O)c1ccccc1 (stereo unspecified) | nt | nt | 12 | nt | nt | 5 | nt
CC1CN(C(=O)Cn2c(=O)oc3ccccc32)CC(C)O1 (stereo unspecified) | nt | 2 | 5 | -16 | -3 | -4 | nt
COc1ccc(Nc2nc(=O)c3cc([N+](=O)[O-])ccc3s2)cc1 | 18 | nt | 55* | nt | nt | 10 | 22
C=CCN1C(=O)C2(OCCCO2)c2cc(C)ccc21 | nt | 0 | 7 | 4 | 0 | 4 | nt
Cn1c(=O)n(Cc2ccccc2)c(=O)c2c1nc1n2CCCN1C1CCCCC1 | nt | -4 | 45* | -14 | 2 | 21 | 10
Cc1c(Cl)cccc1NC(=O)CSC(C)c1nc2ccccc2c(=O)[nH]1 (stereo unspecified) | nt | 1 | 27* | -6 | -5 | -1 | 2
CC1(C)CC2(CCO1)C(Nc1ccccc1)=NC(=S)N2CC(N)=O (stereo unspecified) | 29 | -3 | 45* | -7 | 1 | -14 | 12
CC(Nc1cc(N2CCCC2)ccc1[N+](=O)[O-])c1ccccc1 (stereo unspecified) | 14 | 1 | 45* | 7 | -2 | 21 | -2
CCOC(=O)c1ccc(N2CSC3=C(C#N)C(c4ccc(OC)cc4OC)CC(=O)N3C2)cc1 (stereo unspecified) | -25 | 13 | 52* | -14 | -7 | 20 | 12
CCN(C(=O)CSc1nnc(-c2cccc(Cl)c2)n1N)c1c(N)n(Cc2ccccc2)c(=O)[nH]c1=O | nt | nt | 0 | nt | nt | -2 | nt
CC1CCC2C(=O)N(c3ccc(NC4CCN(Cc5ccccc5)CC4)c([N+](=O)[O-])c3)C(=O)C2C1 (stereo unspecified) | 8 | -7 | 47* | 21 | -12 | -6 | 15
CC(C)OCCCNc1ccc(N2C(=O)CCCC2=O)cc1[N+](=O)[O-] | nt | 1 | 23 | 0 | 0 | 6 | nt
CC1CCc2nc(NC(=O)Nc3ccc4c(c3)OCO4)sc2C1 (stereo unspecified) | 36 | 2 | 42* | -8 | 2 | 19 | 9
O=C(Cc1ccc2c(c1)OCO2)NN=Cc1ccc([N+](=O)[O-])o1 | nt | -1 | 39* | 3 | -14 | 14 | 21
